Laboratory results as given in PubChem BioAssay (Tox21).
Inconclusive results are not listed. Active and inactive are the calls of the source. Unless noted, calls come from the whole dose curve; as a rule, active = well fitted curve in the direction sought with a large enough effect in the repeat runs; inconclusive = weak or mixed curves; inactive = no such curve, though single readings can be large; an effect the other way counts as inactive or inconclusive.

Assays:
[1] = qHTS assay for small molecule agonists of the p53 signaling pathway - cell viability (AID 651633; calls by dose curve; note: nearly all actives have a fitted effect of over 30% in size; note: potency is the fitted concentration of half-maximal effect)
Procedure, shortened: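 Viability counter-read: CellTiter-Glo luminescence (30 min, room temperature) in the same p53RE-bla plates. These plates had been exposed to compounds for 16 h at 37 C.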

[2] = qHTS assay for small molecules that induce genotoxicity in human embryonic kidney cells expressing luciferase-tagged ATAD5 - cell viability (AID 651634; calls by dose curve; note: nearly all actives have a fitted effect of over 25% in size; note: potency is the fitted concentration of half-maximal effect)
Procedure, shortened: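 Live-cell protease activity (CellTiter-Fluor, fluorescence) indicates viability. HEK293T cells with luciferase-tagged ATAD5; 15.5 hr compound treatment at 37C.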

[3] = qHTS assay for small molecule disruptors of the mitochondrial membrane potential - cell viability (AID 720634; calls by dose curve; note: nearly all actives have a fitted effect of over 20% in size; note: potency is the fitted concentration of half-maximal effect)
Procedure, shortened: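 Human hepatoma HepG2 cells were treated for 1 hr with test chemicals, then given m-MPI dye and CellTiter-Glo. Cell viability reflects luminescence proportional to cellular ATP.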

[4] = qHTS assay for small molecule disruptors of the mitochondrial membrane potential (AID 720635); note: potency is the fitted concentration of half-maximal effect
Procedure, shortened: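 Mitochondrial membrane potential tracked with Mito-MPS dye, red aggregates (ex 540/em 590 nm) against green monomers (ex 490/em 535 nm). Compound treatment 1 hr at 37C, dye 30 min in HepG2.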

[5] = qHTS assay to test for compound auto fluorescence at 590 nm (red) in HepG2 cells (AID 720674)
Procedure, shortened: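 1 hr compound incubation on HepG2 cells, 37 C, 5% CO2; plate read ex 540 nm / em 590 nm; intensities reported as Rose Bengal sodium equivalents.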

[6] = qHTS assay to test for compound auto fluorescence at 535 nm (green) in HepG2 cells (AID 720675)
[7] = qHTS assay to test for compound auto fluorescence at 460 nm (blue) in HEK293 cells (AID 720678)
Procedure, shortened: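 Blue read-out at excitation 405 nm and emission 460 nm follows overnight compound exposure of HEK293 cells at 37C in 5% CO2. Activity is given as auto fluorescence equivalency to triamterene.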

[8] = qHTS assay to test for compound auto fluorescence at 590 nm (red) in HEK293 cells (AID 720679)
Procedure, shortened: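 Red channel, Ex/Em 540/590nm; signal expressed as equivalency to Rose Bengal sodium. HEK293, 2,000 cells/well, 10% dialyzed FBS; 23 nL compound pinned after 4-5 hr attachment; overnight 37C/5% CO2 before reading.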

[9] = qHTS assay to test for compound auto fluorescence at 535 nm (green) in HEK293 cells (AID 720680)
[10] = qHTS assay to test for compound auto fluorescence at 460 nm (blue) in HEK293 cell free culture (AID 720681)
Procedure, shortened: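 Blue fluorescence (Ex 405/Em 460 nm, triamterene-equivalent) was read immediately after pin transfer of compound or DMSO into medium (DMEM, 10% FBS) without cells.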

[11] = qHTS assay to test for compound auto fluorescence at 535 nm (green) in HEK293 cell free culture (AID 720682)
Procedure, shortened: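 Steps: dispense DMEM/10% FBS into empty wells; pin in compound or DMSO; measure fluorescence at 485/535 nm. Values are fluorescein equivalents.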

[12] = qHTS assay to test for compound auto fluorescence at 590 nm (red) in HEK293 cell free culture (AID 720683)
Procedure, shortened: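 Red-channel autofluorescence of compounds in culture medium (DMEM, 10% FBS), no cells, measured at 540/590 nm. Rose Bengal sodium is the reference fluorophore for equivalence.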

[13] = qHTS assay to test for compound auto fluorescence at 590 nm (red) in HepG2 cell free culture (AID 720684)
Procedure, shortened: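 Steps: dispense MEM/10% FBS medium, no cells; pin compound or DMSO vehicle; read red channel, Ex/Em 540/590 nm. Output given as Rose Bengal sodium equivalents.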

[14] = qHTS assay to test for compound auto fluorescence at 460 nm (blue) in HepG2 cell free culture (AID 720685)
Procedure, shortened: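 Compound (23 nL) or DMSO pinned into cell-free MEM with 10% FBS; blue fluorescence read at 405/460 nm excitation/emission, expressed as auto-fluorescence equivalency to triamterene.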

[15] = qHTS assay to test for compound auto fluorescence at 535 nm (green) in HepG2 cell free culture (AID 720686)
[16] = qHTS assay to test for compound auto fluorescence at 460 nm (blue) in HepG2 cells (AID 720687)
Procedure, shortened: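 Blue-channel autofluorescence (Ex/Em 405/460 nm, triamterene-equivalent) was measured after 1 hr compound exposure at 37 C, 5% CO2. Cells were HepG2, plated overnight at 37 C in MEM plus 10% FBS.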

[17] = qHTS assay for small molecules that induce genotoxicity in human embryonic kidney cells expressing luciferase-tagged ATAD5 (AID 651632); note: nearly all actives have a fitted effect of over 15% in size
Procedure, shortened: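 Genotoxicity read-out via ATAD5-luciferase: HEK293T cells, 16 hr compound incubation at 37C, Amplite detection.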

[18] = target: Glucocorticoid receptor (Homo sapiens) (UniProt P04150); assay: qHTS assay to identify small molecule agonists of the glucocorticoid receptor (GR) signaling pathway (AID 720691; active = well fitted activation curve with a large enough effect in the signal ratio in the repeat runs, not every such curve was filed as active; the % refers to the signal ratio); conditions: GR-bla HeLa, beta-lactamase reporter ratio, 18 h; activation: at 62.4 µM (top of the series)
Procedure, shortened: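 Beta-lactamase reporter activity, read as fluorescence intensity, was measured in GR-bla HeLa cells exposed to compounds for 18 h at 37 C and then loaded with LiveBLAzer B/G FRET substrate for 2 h at room temperature.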

Measured: Potency

Glucocorticoid receptor (Homo sapiens), sequence (P04150 whole entry, looked up): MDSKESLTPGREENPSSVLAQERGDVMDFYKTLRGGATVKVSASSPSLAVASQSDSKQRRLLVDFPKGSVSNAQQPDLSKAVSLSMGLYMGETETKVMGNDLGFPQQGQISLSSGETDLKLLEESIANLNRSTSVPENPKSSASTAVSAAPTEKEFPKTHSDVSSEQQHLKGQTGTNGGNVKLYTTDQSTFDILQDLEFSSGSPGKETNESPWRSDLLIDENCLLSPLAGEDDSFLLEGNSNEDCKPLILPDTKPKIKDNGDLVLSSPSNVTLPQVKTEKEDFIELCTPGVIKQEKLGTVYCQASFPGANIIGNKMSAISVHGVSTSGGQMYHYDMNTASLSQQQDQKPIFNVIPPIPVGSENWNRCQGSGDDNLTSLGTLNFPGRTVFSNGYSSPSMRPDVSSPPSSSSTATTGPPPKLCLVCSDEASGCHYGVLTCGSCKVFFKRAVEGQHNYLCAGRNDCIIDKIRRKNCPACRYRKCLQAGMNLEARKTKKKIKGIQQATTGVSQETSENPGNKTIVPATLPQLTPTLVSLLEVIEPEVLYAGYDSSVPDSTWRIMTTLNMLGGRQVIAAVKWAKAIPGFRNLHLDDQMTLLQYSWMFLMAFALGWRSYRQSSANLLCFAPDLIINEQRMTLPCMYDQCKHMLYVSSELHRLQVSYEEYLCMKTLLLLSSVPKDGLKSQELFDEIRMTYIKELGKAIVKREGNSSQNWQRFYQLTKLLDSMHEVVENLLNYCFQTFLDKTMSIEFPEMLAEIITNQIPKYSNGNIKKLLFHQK

[F][Sn]([c]1ccccc1)([c]1ccccc1)[c]1ccccc1
active: [1] 3.06 µM | [2] 0.486 µM | [3] 19.3 µM | [4] 0.273 µM
not listed: [17] | [18]
inactive: all other assays above

C1=CCC=C1
not listed: [4] | [7] | [10] | [14] | [16] | [17] | [18]
inactive: all other assays above

Clc1ccc(C(Cl)(Cl)Cl)cc1Cl
active: [4] 59.8 µM
not listed: [1] | [2] | [5]
inactive: all other assays above

[C-]1=CC=CC1.[Cl][Zr+2][Cl].c1cc[cH-]c1
inactive: [2] | [3] | [6] | [8] | [9] | [11] | [12] | [13] | [15]

O=C(N[C@@H]1N=C(c2ccccc2F)c2cccc3c2N(CC3)C1=O)c1cc2ccccc2[nH]1
active: [4] 8.41 µM
not listed: [8] | [9] | [12] | [14] | [17] | [18]
inactive: all other assays above
